E coli growth-1 = E. coli growth inhibition; Escherichia coli growth, OD600, 23 h; active compounds read low; OD600 absorbance (no concentration beside the values); 0.21% of 330,000 active;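 active means OD600 absorbance below the run mean of sample wells minus 3.6 SD, in any replicate, cut at about 0.56 in these data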
phage Ecoli inh = E. coli growth loss with phage present | growth absorbance | inhibition, % at 11.9 µM | 0.26% of 360,000 active; in the data active means inhibition above about 11%
Tat export inh = E. coli Tat transport inhibition. E. coli MC4100 TorA-mCherry Tat export, fluorescence. inhibition, % at 10 µM. 0.036% of 340,000 active;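 active means mean replicate inhibition at least 50% and at least half of replicates individually reaching 50%; inconclusive means only one of the two criteria met; inactive means neither criterion met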;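 further: exported cargo escapes ClpAP degradation while cytoplasmic cargo is degraded and loses fluorescence; 0% = median of neutral control wells and 100% = median of NaSCN control wells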
E coli growth-2 = counter-screen for AddAB inhibitors: E. coli growth inhibition | E. coli V3065 growth, OD600 absorbance, 18 h | inhibition, % at 11.9 µM | 0.27% of 330,000 active;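 active means inhibition above the campaign's mean inhibition across all tested compounds plus 3 SD, cut at about 9.9% in these data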;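 further: uninfected addAB+ strain grown without phage in ampicillin broth; 0% = DMSO wells and 100% = ciprofloxacin 0.95 µg/ml wells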
AddAB inh = less growth of phage-infected E. coli with AddAB | E. coli expressing H. pylori AddAB, absorbance growth | inhibition, % at 11.9 µM | 0.29% of 330,000 active | AID 435030; in the data active means inhibition above about 12%;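 further: 0% = vehicle wells of infected cells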
* hit, by the source's call; ? = inconclusive; · = no result given; ! = a repeat was not active. Rows were chosen to be rich in hits. Some 0.5% of all compounds tested hit in one or more screens of this group.

SMILES	E coli growth-1	phage Ecoli inh	Tat export inh	E coli growth-2	AddAB inh
CCOC(=O)C(CC)Sc1nc2c(cnn2-c2ccc(F)cc2)c(=O)[nH]1 (configuration not stated)	0.643	0.9	1.7	-0.1	1.3
Nc1nc2ccccc2n1Cc1ccc(Cl)c(Cl)c1	0.439*	-1.7	13.4	3.3	3.0
O=[N+]([O-])c1nn(-c2ccccc2)n(O)c1=NC1CCN(Cc2ccccc2)CC1	0.591	5.0	4.4	10.3*	8.0
CCN(CC)CCNC(=O)CCc1nn(C)c(=O)c2ccccc12	0.672	3.8	2.4	3.4	-0.1
CCC(=O)N(Cc1ccco1)c1nc(-c2ccccc2)cs1	0.743	4.2	-3.3	-0.9	1.9
N#CC(c1ccc(Cl)cc1)c1ccc2c(C(F)(F)F)cc(C(F)(F)F)nc2n1 (configuration not stated)	0.683	14.7*	-15.5	1.6	3.2
CC(=O)N1N=C(c2cccc([N+](=O)[O-])c2)OC1c1ccc(Br)cc1 (configuration not stated)	0.654	1.5	15.9	1.2	-0.8
C=CCN1C(=O)[C@@H]2Cc3c([nH]c4ccccc34)C(c3ccc(O)cc3)N2C1=S (some centres not stated)	0.0665*	·	4.5	-1.2	1.2
Cc1cc(C)nc(/N=C(/NC(=O)Nc2ccc(Cl)c(Cl)c2)Nc2cccc(Cl)c2)n1	·	-0.6	0.2	0.4	0.1
COc1ccc(CC(=O)Nc2sc3c(c2C#N)CC(C)(C)NC3(C)C)cc1OC	0.65	3.2	-0.2	2.4	6.3
CCn1cc(C(=O)NCc2ccccc2OC)c(=O)c2ccc(C)nc21	0.747	·	·	3.7	-1.9
COc1ccc(NC(=O)CSc2ccc(-c3cccnc3)nn2)cc1	0.644	3.7	0.5	-0.3	4.6
Cc1nnc(SCC2=C(C(=O)O)N3C(=O)C(NC(=O)Cn4nc(C(F)F)c(Cl)c4C)C3SC2)s1 (configuration not stated)	0.623	4.1	17.2	1.8	-0.7
COc1cc(/C=C/C(O)=C/C(=O)/C=C/c2ccc(O)cc2)ccc1O	·	10.6	3.8	10.1*	8.5
O=c1nccc(N/N=C/c2ccccc2O)[nH]1	·	2.3	0.4	·	·
CC(=O)c1ccc(NC(=O)c2ccc(NC(=O)c3ccco3)cc2)cc1	0.693	·	2.9	2.4	3.2
CCCS(=O)(=O)c1c(S(=O)(=O)CCC)c2ccc(C(C)=O)cn2c1C(=O)OC	0.651	4.7	-0.8	2.7	4.2
O=S(=O)(O)c1cccnc1SCc1ccccc1	0.67	1.1	-6.8	-1.2	-0.2
Cc1ccc(C(=O)NC2CCCCN(C)C2=O)cc1 (configuration not stated)	·	1.7	·	·	·
Cc1nnsc1C(=O)NNc1c(Cl)cccc1Cl	0.476*	3.1	5.7	2.2	5.4
Cc1ccc(NC(=O)c2ccc(-n3cccn3)c([N+](=O)[O-])c2)cc1	0.662	2.0	-2.2	-0.1	5.3
Oc1c(Cl)cc(CN2CCOCC2)c2cccnc12	0.522*	4.3	5.2	8.1	8.2
O=C(O)CCC(=O)Nc1nnc(C(F)(F)F)s1	0.769	2.2	1.2	-1.3	1.2
C#CC1CN(Cc2ccccc2)CC(C#C)N1C (configuration not stated)	0.676	1.6	15.1	-1.5	-1.1
O=Nc1c(O)c2ccccc2c2ccccc12	0.525	11.0*	-8.8	5.8	10.4
SMILES	E coli growth-1	phage Ecoli inh	Tat export inh	E coli growth-2	AddAB inh
C=CC1=C(C(=O)O)N2C(=O)C(NC(=O)C(=NOCC(=O)O)c3csc(N)n3)C2SC1 (configuration not stated)	0.0625*	·	·	·	·
CCCCCCCCCCCCCCCC[n+]1ccccc1	0.0565*	1.5	48.2	·	·
Cc1ccc(Nc2c(-c3ccccn3)nc3cccc(C)n23)cc1	0.278*	5.7	-31.2	3.4	0.3
CCOCCN(C(=O)c1ccccc1Cl)c1cccc(C)c1C	0.68	-0.3	-3.5	0.7	0.3
CCCc1cc(=O)n2[nH]cc(-c3ccc(Cl)cc3)c2n1	0.348*	-4.7	-3.0	·	·
CCOC(=O)c1c(-c2ccc(C)o2)csc1NC(=O)CN(C)CC(=O)Nc1ccc(C)cc1	0.683	-0.8	4.8	-1.4	0.0
Cc1cc2nc3c(=O)[nH]c(=S)[nH]c3nc2cc1NC(=O)C(F)(F)F	0.656	9.4	-11.4	10.3*	6.7
CCCCNC(=S)Nc1ccc(C(F)(F)F)cc1	0.565	10.3	-0.5	11.1*	11.0
Cc1ccc2[nH]c3c(NCc4ccccc4)ncnc3c2c1	0.464*	2.4	·	·	·
Cc1cccc(NC(c2ccc(O)cc2)c2ccc3ccc(C)nc3c2O)n1 (configuration not stated)	0.695	6.4	-3.8	-1.1	3.3
Cc1ccc(SCCn2nc(C(=O)O)c3ccccc3c2=O)cc1	0.737	0.8	13.1	2.3	5.1
Nc1ncc(N=Nc2cc(C(=O)O)ccc2Cl)s1	0.633	6.0	-7.7	10.5*	10.0
COc1cc(C)c(Cc2cnc(N)nc2N)cc1OC	·	·	·	100.5*	100.2*
O=C(COC(=O)Cc1cccs1)NCc1ccc(F)cc1	0.677	3.7	-5.4	0.8	4.0
O=[N+]([O-])c1ccc(Nc2ccccc2)c2nonc12	·	-0.2	-6.6	-0.2	2.4
NCCCn1c(C(=O)c2cc(Cl)c(N)c(Cl)c2)c2ccc([N+](=O)[O-])cc2[n+]1[O-]	0.418*	6.7	8.9	12.0*	15.2*
Cc1cc(C(C)(C)CC(C)(C)C)ccc1OCCOCC[N+](C)(C)Cc1ccccc1	0.066*	2.6	33.5	2.6	-2.8
O=C(NC(=S)NNC(=O)c1ccco1)c1ccccc1	0.508*	-4.0	0.3	-6.5	-7.8
CCn1cc(C(=O)O)c(=O)c2cc(F)c(N/N=C/c3ccccc3)cc21	·	1.0	0.4	-0.7	2.0
CC[n+]1c(/C=C/c2c[nH]c3ccccc23)ccc2cc(C)ccc21	0.463*	-0.8	-2.0	·	·
CCOC(=O)c1cn(-c2ccc(F)c(F)c2F)c2c(F)c(F)c(F)cc2c1=O	0.688	-1.1	4.0	-1.2	2.6
CC(=O)c1ccc(NC(=S)Nc2ccc(Br)c(Cl)c2)cc1	0.505*	8.5	-13.3	1.4	0.8
Cc1cc(C)c2c(c1)SC1=NC(c3ccccc3)(C(F)(F)F)NC(=O)N12 (configuration not stated)	0.682	-1.5	2.9	2.1	5.8
CCn1cc(C(=O)OCC(=O)Nc2c(C)cccc2C)c(=O)c2ccc(C)nc21	0.489*	4.5	-1.4	3.7	3.1
COc1cc(C=NN=C(N)N)ccc1OCc1ccc(Cl)cc1	0.509*	·	·	·	·
O=C(NCC1CCCO1)c1cc2c([nH]c3ccccc32)c(-c2cccc(Br)c2)n1 (configuration not stated)	0.733	5.5	3.3	0.5	4.4
Nc1nc(F)nc2c1ncn2C1OC(CO)C(O)C1O (configuration not stated)	0.454*!	·	·	·	·
OCC1(CO)COC(c2ccccc2)=N1	0.631	0.0	16.4	-0.9	0.5

Screening results as filed in PubChem.
